Results on 16 molecules are retold here after paper PMC12136788.

Substitutions are numbered along the chain they refer to. Over roughly 24,000 sequences, “enrichment r” has its median near 0.99; the highest 2% begin near 3.7. The sample as a whole holds a higher share of the highest values than the screen did.

T1: UNK ZnF1-3 (human, UniProt Q9C0B0 31-174)
T1 sequence: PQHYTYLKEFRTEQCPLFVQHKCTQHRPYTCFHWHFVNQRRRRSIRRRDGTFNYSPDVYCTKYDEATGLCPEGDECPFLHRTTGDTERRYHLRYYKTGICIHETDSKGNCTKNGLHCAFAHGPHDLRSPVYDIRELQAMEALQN

B1: 132431906_132432936_2116_CDS_ENSG00000170606_ENST00000304858|human|control|control (ssRNA)
RNA: GGGAGUUCUACAGUCCGACGAUCUCUCAUUUCAUACACAUAUUCCUCCACUGCGUUCUUAGCAUCAUUCCGCUCCUUCUCCAGUUUAUCCUGCAUGAUCAUCUUACCCUCAUUUUCAAUGUACAAGUUGAGCAUCUCUCUGUCCAACAGAGGAUUGAGCAUCA
B2: 96523144_96524318_649_CDS_ENSMUSG00000031751_ENSMUST00000053766|mouse|control|control (ssRNA)
RNA: GGGAGUUCUACAGUCCGACGAUCGGAAAGGUAUUCAAAUCUGUCUUUGCAGAGCUGAACCAUCAGAUGCAGGAAGACAAGUCCAGCAAACCAGAGGCACCACAUCACCACUUCCUCCACAGUCUGGACAUUCAGCACUCCAAACAACAGAGGAUUGAGCAUCA
B3: chr18:33606911:33606912:-_ENSG00000141425_ENST00000399022|hu_mus|FALSE|FALSE (ssRNA)
RNA: GGGAGUUCUACAGUCCGACGAUCUUCCAAUUUAUGUUCUUUCUCUGCAAGGGCUUCCUUUUGACAACGAAGAAAAUCUGCUAACAUUCGGGUGAGUUGCUUUCUAUCAUCUAUUUCUGCCGCCAGUCUGCCAUUAUAAUCUGCCAACAGAGGAUUGAGCAUCA
B4: chr12:48362563:48362564:+_ENSG00000134291_ENST00000256686|hu_hu|hu_hu_hu_mus_False|58_88 (ssRNA)
RNA: GGGAGUUCUACAGUCCGACGAUCUCCGUCAAGCCCUUCGAUAGACCCAUAGACUCUAAACUGUAAUCACUUUGUAUUUCUAAAAAAAAGAAACGCCAAAAACUUUCCAAAAAGCGGGGGUGGGGUGAGGCGGGAGGGGGAGGUCAACAGAGGAUUGAGCAUCA
B5: 419052_420092_3597_CDS_ENSG00000073614_ENST00000399788|human|control|control (ssRNA)
RNA: GGGAGUUCUACAGUCCGACGAUCUUCUAUUAGUUCUUUUACUUUUUUCCUCCUAUUUUUGCCACUCCCAUAUACACCAAUGUCGGUCCGGGGGCUCAGCACCUGUAACAAUGUAUGGCUAGAAUUCUUCUUAAGAAACGUCCGCAACAGAGGAUUGAGCAUCA
B6: chr7:888068:888069:+_ENSG00000164828_ENST00000456758|hu_hu|motif|central (ssRNA)
RNA: GGGAGUUCUACAGUCCGACGAUCUUGAACUAAAAAUGAUGAAAAAGAUGAUGCAGUGUAUCUGGCCAGCCACAAAAUCCGGUUCACGUAGAAAGACGCACCGCAUUUUUGAUUCCUGUCCCUAGAAUAAACUCUCGACACGGGCAACAGAGGAUUGAGCAUCA
B7: chr19:40639365:40639366:-_ENSMUSG00000025007_ENSMUST00000025979|mus_mus|motif|central (ssRNA)
RNA: GGGAGUUCUACAGUCCGACGAUCGGCUGCCACCUGGGGUAGACAGUCAGGGCGAGACUCAAAGAUCACCAGUAAAACACCGGUUGGGACAGUCACUUGUUCUAACUCCAGGUUUUUGGCAAUCCGAGUCCGGCGCAGGACGCGCAACAGAGGAUUGAGCAUCA
B8: chr2:168997265:168997266:-_ENSG00000198648_ENST00000355999|hu_mus|motif|central (ssRNA)
RNA: GGGAGUUCUACAGUCCGACGAUCUUUAUUCCGUGUAACAUCACCCCCUGUGGCUAAGAAUGCGCUUACUCCAAAAUCUGCGGUUUGUACUGAGCCAUCCUCACCCAGAAGAAUAUUUCCAGCUUUCAAAUCCCUAUGGAUCUGCAACAGAGGAUUGAGCAUCA
B9: chr2:27806210:27806211:+_ENSMUSG00000026837_ENSMUST00000028280|mus_mus|FALSE|FALSE (ssRNA)
RNA: GGGAGUUCUACAGUCCGACGAUCUGUGGUUUCUCUGGCAGCUUCCACUGGCUUCUGAGUAGGGGCAGGCUCCUUUCCCGGGUCUUCAGGGUCUUCAUAAUAUGGAUACUCAUAGUAAUAGGUCUCACCCUCUCCUUCUGGGUACAACAGAGGAUUGAGCAUCA
B10: chr2:202488911:202488912:-_ENSG00000155755_ENST00000286196|hu_mus|hu_hu_hu_mus_False|1_18 (ssRNA)
RNA: GGGAGUUCUACAGUCCGACGAUCAUUGAAACAUUUUUCAUAAUCUCCAGUAGCAUUUCAGCAUUAUGUAACAAAAGCUCAAUUGUAAAUACAUGUAUCUUAUAAAAAUACACUUAAAUUUAAAAACGGGGAGCGCACAAAUACCAACAGAGGAUUGAGCAUCA
B11: chr1:229631779:229631780:-_ENSG00000069248_ENST00000261396|hu_hu|motif|central (ssRNA)
RNA: GGGAGUUCUACAGUCCGACGAUCUAAUUCCCAUUUACUGAUGUUUGAACUCGUCAGGCUAUAAAAGCUUGAUCUCUCUCGGUCCCAGAGAACACUUGAAAGUGUGAGAUCACUACUAGGAGAUAAAAUUCCAAAAAGAGAAGACAACAGAGGAUUGAGCAUCA
B12: chr2:202488911:202488912:-_ENSG00000155755_ENST00000286196|hu_mus|hu_hu_hu_mus_False|8_18 (ssRNA)
RNA: GGGAGUUCUACAGUCCGACGAUCAUUGAAACAUUUUUCAUAAUCUCCAGUAGCAUUUCAGCAUUAUGUAACAAAAGCUCAAUUGUAAAUACAUGUAUCUUAUAAAAAUACACUUAAAUUUAAAAACAAAAAUGGGAGGCGCCACAACAGAGGAUUGAGCAUCA
B13: chr2:202488911:202488912:-_ENSG00000155755_ENST00000286196|hu_mus|hu_hu_hu_mus_False|18_48 (ssRNA)
RNA: B12 RNA with U93C, G94A, A96G, A127G, A128G, A129G, A130G, U132G, G133C, G135C
B14: chr19:47150976:47150977:-_ENSG00000197380_ENST00000391916|hu_hu|motif|central (ssRNA)
RNA: GGGAGUUCUACAGUCCGACGAUCACUGGGGAGUCACCAUCGUCAUAAUAAAUACAGUAAUUUUAAAAAAGAAAAAAAAUACGGGAUUGGAACAGCUGAGGGUCAUCAGGCUUCCCCCAUUCCCUCUCACAGGGAGUGGGGGUCCAACAGAGGAUUGAGCAUCA
B15: chr2:202488911:202488912:-_ENSG00000155755_ENST00000286196|hu_mus|hu_hu_hu_mus_False|8_8 (ssRNA)
RNA: B12 RNA with U118A, U119A, U120C, A122C, A123G, A125G, C126U
B16: chrX:140365796:140365797:-_ENSMUSG00000031285_ENSMUST00000033642|mus_mus|mus_mus_mus_hu_False|48_108 (ssRNA)
RNA: GGGAGUUCUACAGUCCGACGAUCCUUCUCAUUACUUAGUGCCUGCAAGGUUCUGGUUCGGUAGAAGCUACAGUGGGCGCUGUGAGUGGGACUUGGAAACCCAUUCAUCCGGGAGCCUCGCAUGUUCCUGGAUGUCUUAUCUCUCAACAGAGGAUUGAGCAUCA

The target of this assay is T1, UNK ZnF1-3. Put plainly: nsRBNS (natural sequence RNA bind-n-seq); RBNS binding buffer (assumed for nsRBNS): 25 mM Tris pH 7.5, 150 mM KCl, 3 mM MgCl2, 0.01% Triton X-100, 500 ug/ml BSA, 20 U/ml SUPERase-In, 4 C; UNK is unkempt and MSI1 is Musashi-1; names of the RNAs are library labels; protein concentration not given here; high values mean tight binding.
Consider B1, for which the binding signal was found to be 0.774 enrichment R. The figure for B2 is 2.02 enrichment R; for B3 it is 0.802 enrichment R.

B4 returned a binding signal of 1.85 enrichment R.

Take B5: the binding signal came to 0.677 enrichment R. The result for B6 reads 1.34 enrichment R; that for B7, 1.58 enrichment R; that for B8, 0.927 enrichment R. The figure for B9 is 0.892 enrichment R. For the molecule B10, the binding signal came to 3.65 enrichment R.

B11 gave a binding signal of 1.07 enrichment R. With B12, the binding signal is 6.76 enrichment R. The result for B13 reads 3.69 enrichment R. The figure for B14 is 6.05 enrichment R; for B15 it is 0.957 enrichment R. For B16, the binding signal came to 0.604 enrichment R.
